Screens deposited in PubChem by several laboratories.
This is a sample that favours compounds with a hit; in the whole collection about 5.1% have one here.
TMEM16A inh: inhibitors of mouse TMEM16A calcium-activated chloride channel | Q8BHY3 | HEK293 TMEM16A/YFP iodide influx fluorescence, ionomycin | normalized B-score (activity score, 25-100; higher = stronger inhibition) at 10 µM | actives 1.2% (n = 310,000) | AID 588511;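 active = ratio plate-corrected score three or more library SD toward inhibition, starting fluorescence score within five deviations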;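 also: score derived from kinetic fluorescence span divided by baseline fluorescence per well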
GRIN3A LBD mod: modulates the human NR3A ligand-binding domain. actives 2.5% (n = 340,000). Tm shift relative to glycine control, % at 25 µM. AID 1259313. NR3A LBD differential scanning fluorimetry, Tm shift; 0% = protein alone, 100% = glycine-bound protein;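 active = melting temperature shift of at least 10% of the positive control shift, at one fixed dose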
CRFR2-BP antag: CRF-BP/CRF-R2 complex antagonism; HEK293 CRF-R2/CRF-BP, CRF-induced calcium fluorescence; inhibition, % at 11.8 µM; actives 0.59% (n = 350,000); AID 588475;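 active = inhibition of the ligand-induced calcium signal above about 50% at the single tested concentration, limit read from the data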
MPTP inh: inhibitors of mitochondrial permeability transition pore; isolated mouse mitochondria, Ca2+ swelling absorbance, 30 min; inhibition, % at 10 µM; actives 1.4% (n = 360,000); AID 602449;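 active = inhibition of 50% or more, scaled per plate between neutral and stimulator controls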
ANO1 activ: mouse TMEM16A channel activation, primary screen | Q8BHY3 | HEK293 TMEM16A/YFP-H148Q/I152L, iodide quench fluorescence; stronger effect = lower value | B-score at 10 µM | actives 0.3% (n = 340,000) | AID 623877;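 active = fluorescence-ratio B-score plate-corrected deviation score at least 3 library SD below zero, with starting fluorescence score within 5 deviations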;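 also: channel opened by trigger with iodide after compound preincubation; score built on the fluorescence ratio of max minus min over baseline; more negative score means more quench and so TMEM16A activation or potentiation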
CRFR2-BP ag: agonists of human CRF-binding protein/CRF-R2 receptor complex; actives 0.46% (n = 350,000); HEK293 CRF-R2/CRF-BP, calcium dye fluorescence (FLIPR); percent of saturating CRF peptide response; AID 588473; activation, % at 13.2 µM;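 active = activation of at least 50%, plus an integration ratio under a set limit after plate pattern correction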
Rh123 counter: membrane potential counter-screen of mitochondrial pore inhibitors. shares compounds with MPTP inh. isolated mitochondria, Rhodamine 123 fluorescence. actives 78% (n = 5,000). inhibition, % at 10 µM; in the data active = inhibition above about 22%
Numbers stand for hits; – = inactive; · = no result given.

SMILES	TMEM16A inh	GRIN3A LBD mod	CRFR2-BP antag	MPTP inh	ANO1 activ	CRFR2-BP ag	Rh123 counter
C/C(=N\OCc1nc2ccccc2c(=O)n1/N=C/c1cc([N+](=O)[O-])ccc1O)c1ccccc1	–	–	–	74	–	–	51
Cc1ccccc1Nc1nc2ccccc2s1	–	–	–	–	–	–	·
O=C(CSc1nc2nc(-c3cccs3)cc(C(F)(F)F)c2c(=O)[nH]1)Nc1ccc(F)c(F)c1	25	35	–	76	–	–	50
Cc1cccc(N(Cc2ccccc2)C(=O)CSC(C)C(=O)Nc2cc(C)on2)c1 (stereo unspecified)	–	–	–	–	–	–	·
CCC(=O)N1CCN(c2ccccc2NC(=O)COc2ccc(C(C)C)cc2)CC1	–	–	–	–	–	–	·
COC(=O)c1ccccc1NC(=S)NC(=O)COc1ccccc1	–	–	–	–	–	–	·
C=CCNc1nc2cc(-c3ccccc3OC)sc2c(=O)n1C	·	·	·	–	·	·	·
N#C/C(=C\c1coc2ccccc2c1=O)C(N)=S	–	–	–	–	–	–	·
C=CCOC(=O)CCCCCCCC	·	–	–	–	–	–	·
COc1ccc(NC(=O)CNC(=O)c2ccc([N+](=O)[O-])cc2)cc1	–	–	–	–	–	–	·
CC(C)(C)c1cc(CCC(=O)NNC(=O)c2ccncc2)cc(C(C)(C)C)c1O	·	–	–	–	–	–	·
COC(=O)c1c(C)oc2ccc(N(C(=O)c3ccncc3)S(=O)(=O)c3ccc(C)cc3C)cc12	–	–	–	62	–	–	29
CCC(=O)N1c2ccc(S(=O)(=O)N3CCN(CC)CC3)cc2CC1C (stereo unspecified)	–	–	–	–	–	–	·
COc1ccc(C(=O)CSc2nc3ccc([N+](=O)[O-])cc3[nH]2)cc1	–	–	–	99.3	–	–	85.6
FC(F)(F)c1cccc(NC(=S)NCc2ccccn2)c1	–	–	–	–	–	–	·
CC(C)(C)c1ccc(C(=O)NCCCN2CCN(CCCNC(=O)c3ccc(C(C)(C)C)cc3)CC2)cc1	–	–	–	87	–	–	86
S=C(NCc1cccc(Cl)c1)NC1CCCCC1	–	–	–	77	–	–	67
Cc1ncc(NS(=O)(=O)c2ccc(N)cc2)nc1C	·	–	–	–	–	–	·
Cc1ccc(CCNc2ncnc(Cl)c2N)cc1	·	–	–	101	–	–	108
COC(=O)c1ccc(NC(=O)Nc2ccc(F)c(Cl)c2)cc1	–	41	–	91	–	–	83
COC(=O)C(=Cc1ccccc1[N+](=O)[O-])C(=O)OC	–	–	–	–	–	–	·
Cc1ccc(CNC(=O)C2CCC(=O)N2Cc2ccc(C)cc2)cc1 (stereo unspecified)	–	–	–	–	–	–	·
Cc1ccc2nc(-c3ccccc3)cn2c1	–	–	–	–	–	–	·
Fc1cccc2sc(Nc3nnc(-c4ccccc4)o3)nc12	–	–	–	76	–	–	76
CC(Cc1cccs1)NC(=S)Nc1ccc(F)cc1 (stereo unspecified)	–	–	–	50	–	–	73
C=CCOc1ccccc1CN1CCN(CCc2ccccc2)C(CCO)C1 (stereo unspecified)	–	–	–	–	–	–	·
CCc1ccc(OCC(=O)Nc2ccncc2)c(Br)c1	–	–	–	78.8	–	–	80.1
Cc1ccc2c(c1)nnn2C1CCN(S(=O)(=O)c2cccc(S(=O)(=O)N(C)C)c2)CC1	–	–	–	88	–	–	87
CC(C)(C)c1ccc(OCC(=O)Nc2ccncc2)c(Br)c1	–	–	–	108.3	–	–	87.5
COc1ccc(CNC(=S)Nc2ccc(F)c(Cl)c2)cc1	–	–	–	96.2	–	–	97.2
